# Laboratory results: PubChem BioAssay (NCATS)
# Results filed as inconclusive are left out. Unmarked numbers belong to inactive results. Calls of active or inactive are those of the source. The call rests on the fitted dose curve; in most records, active means well fitted curve in the direction sought with a large enough effect; inconclusive means small, poorly fitted or top-dose-only effect, or another doubt; inactive means no such curve, though single readings can be large; an effect the other way counts as inactive or inconclusive.
# Key:
# [1] = Quantitative High-Throughput drug screen in 47 multiple myeloma cell lines against the NCATS MIPE library collection: KMS20_JCRB cell viability assay (AID 1918973); further: nearly all actives have a fitted effect of over 45% in size
# Summary of the method: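 CellTiter-Glo ATP luminescence gave viability after 48 h compound treatment at 37C of 500 multiple myeloma cells per well. Normalisation used DMSO-only wells as 100% and media-only wells as 0% viability; primary qHTS of approved and investigational drugs.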
# [2] = Quantitative High-Throughput drug screen in 47 multiple myeloma cell lines against the NCATS MIPE library collection: KMS26_JCRB cell viability assay (AID 1918975); further: nearly all actives have a fitted effect of over 45% in size
# Summary of the method: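 Luminescent ATP measurement with CellTiter-Glo gives viability, scaled between DMSO-only wells (100%) and media-only wells (0%). Cells, 500 per well, faced library compounds for 48 hours at 37C.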
# [3] = Quantitative High-Throughput drug screen in 47 multiple myeloma cell lines against the NCATS MIPE library collection: MMM1_PLB cell viability assay (AID 1918976); further: nearly all actives have a fitted effect of over 35% in size
# Summary of the method: (§1)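 Inhibition of viability over 48 h was scored by ATP content (CellTiter-Glo) in 500-cell wells. Zero and full viability were defined by media-only and DMSO-only wells.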
# [4] = Quantitative High-Throughput drug screen in 47 multiple myeloma cell lines against the NCATS MIPE library collection: NCIH929_DSMZ cell viability assay (AID 1918978); further: nearly all actives have a fitted effect of over 35% in size
# Summary of the method: as §1
# [5] = Quantitative High-Throughput drug screen in 47 multiple myeloma cell lines against the NCATS MIPE library collection: OCIMY1_PLB cell viability assay (AID 1918979); further: nearly all actives have a fitted effect of over 35% in size; on viability: series mostly up to about 46 µM
# Summary of the method: as §1
# [6] = Quantitative High-Throughput drug screen in 47 multiple myeloma cell lines against the NCATS MIPE library collection: MM1S_ATCC cell viability assay (AID 1918980); further: nearly all actives have a fitted effect of over 45% in size
# Summary of the method: as §1
# [7] = Quantitative High-Throughput drug screen in 47 multiple myeloma cell lines against the NCATS MIPE library collection: MM1R_ATCC cell viability assay (AID 1918981); further: nearly all actives have a fitted effect of over 35% in size
# Summary of the method: as §1
# [8] = Quantitative High-Throughput drug screen in 47 multiple myeloma cell lines against the NCATS MIPE library collection: KMS28PE_JCRB cell viability assay (AID 1918983); further: nearly all actives have a fitted effect of over 35% in size
# Summary of the method: as §1
# [9] = Quantitative High-Throughput drug screen in 47 multiple myeloma cell lines against the NCATS MIPE library collection: KMS34_JCRB cell viability assay (AID 1918985); further: nearly all actives have a fitted effect of over 40% in size
# Summary of the method: as §1
# [10] = Quantitative High-Throughput drug screen in 47 multiple myeloma cell lines against the NCATS MIPE library collection: OCIMY5_PLB cell viability assay (AID 1918988); further: nearly all actives have a fitted effect of over 65% in size
# Summary of the method: as §1
# [11] = Quantitative High-Throughput drug screen in 47 multiple myeloma cell lines against the NCATS MIPE library collection: OPM1_PLB cell viability assay (AID 1918989); further: nearly all actives have a fitted effect of over 40% in size
# Summary of the method: as §1
# [12] = Quantitative High-Throughput drug screen in 47 multiple myeloma cell lines against the NCATS MIPE library collection: SKMM1_PLB cell viability assay (AID 1919863); details: SKMM1 myeloma viability, CellTiter-Glo ATP, 48 h; viability: stronger effect = lower value; further: nearly all actives have a fitted effect of over 35% in size; on viability: series mostly up to about 46 µM
# Summary of the method: as §1
# [13] = Quantitative High-Throughput drug screen in 47 multiple myeloma cell lines against the NCATS MIPE library collection: U266_ATCC cell viability assay (AID 1919864); further: nearly all actives have a fitted effect of over 35% in size
# Summary of the method: as §1
# [14] = Quantitative High-Throughput drug screen in 47 multiple myeloma cell lines against the NCATS MIPE library collection: XG6_PLB cell viability assay (AID 1919865); further: nearly all actives have a fitted effect of over 40% in size
# Summary of the method: as §1
# [15] = Quantitative High-Throughput drug screen in 47 multiple myeloma cell lines against the NCATS MIPE library collection: XG1_PLB cell viability assay (AID 1919866); further: nearly all actives have a fitted effect of over 35% in size
# Summary of the method: as §1
# [16] = Quantitative High-Throughput drug screen in 47 multiple myeloma cell lines against the NCATS MIPE library collection: VP6_DJ cell viability assay (AID 1919867); further: nearly all actives have a fitted effect of over 40% in size
# Summary of the method: as §1
# [17] = Quantitative High-Throughput drug screen in 47 multiple myeloma cell lines against the NCATS MIPE library collection: MOLP8_DSMZ cell viability assay (AID 1918977); further: nearly all actives have a fitted effect of over 45% in size
# Summary of the method: as §1
# [18] = Quantitative High-Throughput drug screen in 47 multiple myeloma cell lines against the NCATS MIPE library collection: LP1_DSMZ cell viability assay (AID 1918982); further: nearly all actives have a fitted effect of over 35% in size
# Summary of the method: as §1
# [19] = Quantitative High-Throughput drug screen in 47 multiple myeloma cell lines against the NCATS MIPE library collection: L363_DSMZ cell viability assay (AID 1918984); further: nearly all actives have a fitted effect of over 40% in size
# Summary of the method: as §1
# [20] = Quantitative High-Throughput drug screen in 47 multiple myeloma cell lines against the NCATS MIPE library collection: OCIMY7_PLB cell viability assay (AID 1918987); further: nearly all actives have a fitted effect of over 65% in size
# Summary of the method: as §1
# Potency means the concentration at half of the fitted maximal effect.
smiles,measurement,setting,value
CC(C)(C)NC(=O)[C@H]1CC[C@H]2[C@@H]3CC[C@H]4NC(=O)C=C[C@]4(C)[C@H]3CC[C@]12C,Potency,[1],3.32 µM (active)
same,Potency,[2],2.96 µM (active)
same,Potency,[3],inactive
same,Potency,[4],0.296 µM (active)
same,Potency,[5],inactive
same,Potency,[6],0.264 µM (active)
same,Potency,[7],1.32 µM (active)
same,Potency,[8],inactive
same,Potency,[9],inactive
same,Potency,[10],0.59 µM (active)
same,Potency,[11],2.64 µM (active)
same,viability,[12],142%
same,Potency,[13],0.743 µM (active)
same,Potency,[14],0.132 µM (active)
same,Potency,[15],0.235 µM (active)
same,Potency,[16],0.662 µM (active)
Nc1ccc(S(=O)(=O)Nc2ccccn2)cc1,Potency,[1],inactive
same,Potency,[2],inactive
same,Potency,[17],inactive
same,Potency,[4],inactive
same,Potency,[5],inactive
same,Potency,[7],inactive
same,Potency,[18],inactive
same,Potency,[8],inactive
same,Potency,[19],inactive
same,Potency,[9],inactive
same,Potency,[11],inactive
same,Potency,[14],inactive
same,Potency,[15],inactive
same,Potency,[16],inactive
Cn1nnc2c(C(N)=O)ncn2c1=O,Potency,[1],inactive
same,Potency,[2],inactive
same,Potency,[3],inactive
same,Potency,[17],inactive
same,Potency,[5],inactive
same,Potency,[7],inactive
same,Potency,[18],inactive
same,Potency,[11],inactive
same,Potency,[14],inactive
same,Potency,[15],inactive
C#CCN[C@@H]1CCc2ccccc21,Potency,[1],inactive
same,Potency,[2],inactive
same,Potency,[3],23.5 µM (active)
same,Potency,[5],inactive
same,Potency,[7],inactive
same,Potency,[18],inactive
same,Potency,[19],inactive
same,Potency,[9],inactive
same,Potency,[11],inactive
same,Potency,[13],inactive
same,Potency,[15],inactive
CCN[C@H]1C[C@H](C)S(=O)(=O)c2sc(S(N)(=O)=O)cc21,Potency,[1],inactive
same,Potency,[2],inactive
same,Potency,[17],inactive
same,Potency,[4],inactive
same,Potency,[5],inactive
same,Potency,[7],inactive
same,Potency,[18],inactive
same,Potency,[19],inactive
same,Potency,[9],inactive
same,Potency,[10],inactive
same,Potency,[11],inactive
same,Potency,[13],inactive
CCCCc1oc2ccc(NS(C)(=O)=O)cc2c1C(=O)c1ccc(OCCCN(CCCC)CCCC)cc1,Potency,[1],9.35 µM (active)
same,Potency,[3],7.43 µM (active)
same,Potency,[17],16.6 µM (active)
same,Potency,[4],18.7 µM (active)
same,Potency,[5],20.9 µM (active)
same,Potency,[7],14.8 µM (active)
same,Potency,[18],16.6 µM (active)
same,Potency,[8],20.9 µM (active)
same,Potency,[19],8.33 µM (active)
same,Potency,[10],4.69 µM (active)
same,Potency,[11],13.2 µM (active)
same,Potency,[12],18.7 µM (active)
same,Potency,[13],14.8 µM (active)
same,Potency,[14],8.33 µM (active)
same,Potency,[15],11.8 µM (active)
same,Potency,[16],7.43 µM (active)
N=C(N)c1ccc(OCCCCCOc2ccc(C(=N)N)cc2)cc1,Potency,[1],10.5 µM (active)
same,Potency,[3],14.8 µM (active)
same,Potency,[17],5.26 µM (active)
same,Potency,[6],16.6 µM (active)
same,Potency,[7],18.7 µM (active)
same,Potency,[8],14.8 µM (active)
same,Potency,[19],inactive
same,Potency,[9],20.9 µM (active)
same,Potency,[10],14.8 µM (active)
same,Potency,[11],11.8 µM (active)
same,Potency,[12],20.9 µM (active)
same,Potency,[13],23.5 µM (active)
same,Potency,[14],16.6 µM (active)
same,Potency,[15],4.69 µM (active)
same,Potency,[16],2.09 µM (active)
CC(C)(C)C(=O)OCOP(=O)(COCCn1cnc2c(N)ncnc21)OCOC(=O)C(C)(C)C,Potency,[1],2.64 µM (active)
same,Potency,[3],18.7 µM (active)
same,Potency,[4],0.209 µM (active)
same,Potency,[5],11.8 µM (active)
same,Potency,[6],2.09 µM (active)
same,Potency,[7],0.332 µM (active)
same,Potency,[18],16.6 µM (active)
same,Potency,[8],4.18 µM (active)
same,Potency,[19],4.69 µM (active)
same,Potency,[10],1.87 µM (active)
same,Potency,[11],6.62 µM (active)
same,Potency,[12],20.9 µM (active)
same,Potency,[13],0.332 µM (active)
same,Potency,[14],0.469 µM (active)
same,Potency,[16],1.05 µM (active)
Nc1nc(=S)c2[nH]cnc2[nH]1,Potency,[1],1.32 µM (active)
same,Potency,[2],6.62 µM (active)
same,Potency,[17],3.32 µM (active)
same,Potency,[4],1.32 µM (active)
same,Potency,[5],8.33 µM (active)
same,Potency,[18],7.43 µM (active)
same,Potency,[8],8.33 µM (active)
same,Potency,[10],3.72 µM (active)
same,Potency,[11],1.18 µM (active)
same,Potency,[12],5.9 µM (active)
same,Potency,[13],8.33 µM (active)
same,Potency,[14],1.05 µM (active)
same,Potency,[15],0.662 µM (active)
same,Potency,[16],1.66 µM (active)
C1CCC(C(CC2CCCCN2)C2CCCCC2)CC1 (stereo not given),Potency,[1],6.62 µM (active)
same,Potency,[3],8.33 µM (active)
same,Potency,[17],16.6 µM (active)
same,Potency,[4],20.9 µM (active)
same,Potency,[5],29.6 µM (active)
same,Potency,[7],9.35 µM (active)
same,Potency,[18],14.8 µM (active)
same,Potency,[8],18.7 µM (active)
same,Potency,[19],8.33 µM (active)
same,Potency,[20],14.8 µM (active)
same,Potency,[10],9.35 µM (active)
same,Potency,[11],10.5 µM (active)
same,Potency,[12],18.7 µM (active)
same,Potency,[13],11.8 µM (active)
same,Potency,[14],20.9 µM (active)
same,Potency,[15],13.2 µM (active)
same,Potency,[16],8.33 µM (active)
CC1=C(C(=O)O)N2C(=O)[C@@H](NC(=O)C(N)c3ccccc3)[C@H]2SC1 (stereo not given in full),Potency,[1],inactive
same,Potency,[5],inactive
same,Potency,[7],inactive
same,Potency,[18],inactive
same,Potency,[8],inactive
same,Potency,[11],inactive
same,viability,[12],130%
same,Potency,[14],inactive
same,Potency,[16],inactive
CC(=O)CC(c1ccccc1)c1c(O)c2ccccc2oc1=O (stereo not given),Potency,[1],inactive
same,Potency,[5],inactive
same,Potency,[7],inactive
same,Potency,[18],inactive
same,Potency,[8],inactive
same,Potency,[9],inactive
same,Potency,[11],inactive
same,Potency,[14],inactive
same,Potency,[16],inactive
CCOC(=O)c1ccc(C#Cc2ccc3c(c2)C(C)(C)CCS3)nc1,Potency,[1],inactive
same,Potency,[5],inactive
same,Potency,[19],inactive
same,Potency,[9],inactive
same,viability,[12],115%
CCCc1cc(C(N)=S)ccn1,Potency,[1],inactive
same,Potency,[17],inactive
same,Potency,[4],inactive
same,Potency,[5],inactive
same,Potency,[7],inactive
same,Potency,[18],inactive
same,Potency,[9],inactive
same,Potency,[10],inactive
same,Potency,[11],inactive
same,Potency,[14],inactive
same,Potency,[15],inactive
same,Potency,[16],inactive
